# LASV entry inh – inhibitors of Lassa virus binding or entry into cells; Lassa virus pseudotyped entry inhibition, cell-based qHTS; Potency, µM (titrated, usually from 49.2 µM), without a hit: at the highest dose activity change, negative = inhibition, usual class: inhibitors; 18,000 tested, 4.1% active
# Marburg entry – inhibitors of Marburg virus binding or entry into cells; Marburg virus pseudotype entry/binding inhibition, cell-based; Potency, µM (series often up to 49.2 µM), inactives show top-dose activity change, negative = inhibition, hits mostly inhibitors; 18,000 tested, 6.5% active
# Starred values were filed as active, the others as inactive; ? = inconclusive; nt = not tested or not shown; ! = a repeat was not active; [ ] = another dose, or the depositor's remark. An excerpt weighted towards active compounds, which were near 8.6% of everything screened. The call rests on the fitted dose curve; tested in HEK293 cells. On the % scale 0 is the no-effect control and ±100 the full control effect; potency means the concentration at half of the fitted maximal effect.
SMILES,LASV entry inh,Marburg entry
Cc1cc(-c2ccnc(-n3ncc(C(=O)N(C)CC(O)c4ccccc4)c3C)n2)c(C)s1 (stereo not drawn),-25%,31%
CN(C)[C@@H]1C(=O)C(C(N)=O)=C(O)[C@@]2(O)C(=O)C3=C(O)c4c(O)cccc4[C@@](C)(O)[C@H]3[C@H](O)[C@@H]12,-23%,?
COc1cc(O)c(C(C)=O)c(OC)c1,5.6µM*,8.9µM*
Oc1ccc2c3c1O[C@H]1c4c(c5ccccc5n4Cc4ccccc4)C[C@]4(O)[C@H](C2)N(CC2CC2)CC[C@@]314,16µM*,11µM*
NC(=NC1C2CC3CC(C2)CC1C3)Nc1ccc(I)cc1 (stereo not drawn),8.9µM*,11µM*
CC[C@@H](O)C(C[C@@H](C)N(C)C)(c1ccccc1)c1ccccc1,?,13µM*
CN1CCCN(C(c2ccccc2)c2ccc(Cl)cc2)CC1 (stereo not drawn),22µM*,7.1µM*
CCCCc1nc2c(c3c1C[C@H](C)OC3)CN(C(=O)c1cc(I)ccc1F)CC2,-3%[8.59 µM],?
CC(CN(C)C)CN1c2ccccc2Sc2ccccc21 (stereo not drawn),?,11µM*
C=CC[C@@H]1[C@H](O)CC[C@@]2(C)[C@H]1CC[C@@H]1[C@@H]2CC[C@]2(C)C([C@H](C)CCCC(C)C)CC[C@@H]12 (stereo partly drawn),-7%,17%
CCOC(=O)c1ccc(OC(=O)CCCCCN=C(N)N)cc1,-2%[17.8 µM],38%[17.8 µM]
C=C1C(=O)O[C@@H]2[C@H]3O[C@]3(C)CCC=C(C)CC[C@@H]12,22µM*,16µM*
Cc1c(C(=O)NN2CCCCC2)nn(-c2ccc(Cl)cc2Cl)c1-c1ccc(Cl)cc1,16µM*,14µM*
COc1ccc(C(=O)c2c(C)n(CCN3CCOCC3)c3ccccc23)cc1,-27%,-14%
COC(=O)C1=C(C(=O)OC)[C@@H]2N(Cc3ccccc3)c3ccccc3[C@@]23C[C@@H](C(=O)OC)N(C(=O)Nc2ccccc2F)C3=N1,-20%[8.59 µM],-13%[8.59 µM]
CC(COc1ccccc1)N(CCCl)Cc1ccccc1 (stereo not drawn),28µM*!,0%
COCCOC(=O)C1=C(C)NC(C)=C(C(=O)OC/C=C/c2ccccc2)C1c1cccc([N+](=O)[O-])c1 (stereo not drawn),13µM*,6.3µM*
CC(C)OC(=O)Nc1cccc(Cl)c1,-15%,24%
O=C1c2ccccc2C(=O)c2c(O)ccc(O)c21,2%,-2%
CCCN(C/C=C/I)C1CCc2cccc(O)c2C1 (stereo not drawn),8%,?
Cc1ccsc1C(=CCCN1CCC[C@@H](C(=O)O)C1)c1sccc1C,-2%,10%
CCC(=O)O[C@]1(c2ccccc2)CCN(C)C[C@H]1C,-4%,7%
CCCCCCCCCC(CC)c1ccc(S(=O)(=O)O)cc1 (stereo not drawn),?,27%[107 µM]
CNC[C@H](O)c1ccc(O)c(O)c1,?,7.9µM*!
COc1cc(NC(=O)O[C@@H]2C(=O)c3cc(Br)ccc3O[C@H]2c2ccc3c(c2)OCO3)cc(OC)c1OC,5%,12%
SMILES,LASV entry inh,Marburg entry
COc1ccc2c(c1)C(=O)[C@H](OC(=O)Nc1ccc(OC(F)F)cc1)[C@@H](c1ccc(OC)c(Br)c1)O2,1%,27%
CO[C@@H]1[C@@H](O[C@@H]2O[C@H](C)[C@@H](O[C@H]3C[C@@](C)(O)[C@@H](OC(=O)CC(C)C)[C@H](C)O3)[C@H](N(C)C)[C@H]2O)[C@@H](CC=O)C[C@@H](C)[C@@H](O)/C=C/C=C/C[C@@H](C)OC(=O)C[C@H]1O,-1%,?
Oc1cc2c(cc1O)C1c3ccc(O)c(O)c3OCC1(O)C2 (stereo not drawn),?,4µM*
CCC(=O)NCc1nc(-c2cccc(NC(=O)c3ccc(C)s3)c2)oc1C,-12%,23%
COc1cc2c(c(OC)c1OC)C(c1ccc3c(c1)OCO3)CC(=O)O2 (stereo not drawn),-4%,54%
CCCC1CCCCN1 (stereo not drawn),-4%,4%
FC(F)(F)c1ccc(-c2nc(-c3ccccc3)oc2Nc2ccc3ccccc3c2)cc1,nt,32%[8.59 µM]
CC1=CC(=O)c2ccccc2C1=O,?,10µM*!
C=C1C([C@@H](O)C[C@H](C)C2O[C@@]3(CCCCO3)CC[C@H]2C)OC2CC[C@@]3(CC[C@@H](/C=C/[C@@H](C)C4CC(C)=C[C@]5(O4)O[C@H](C[C@@](C)(O)C(=O)O)CCC5O)O3)OC2[C@@H]1O (stereo partly drawn),1.1µM*,?
COc1cccc([C@@H]2Oc3ccc(Br)cc3C[C@H]2OC(=O)NS(=O)(=O)c2ccc(C)cc2)c1,-1%,6%
CC[C@@H](C(=O)[C@@H](C)[C@@H](O)[C@H](C)CCc1ccc(C)c(O)c1C(=O)O)[C@H]1O[C@](CC)([C@H]2CC[C@](O)(CC)[C@H](C)O2)C[C@@H]1C,11µM*,-78%
CCCCCCC[N+](CC)(CC)CCCCc1ccc(Cl)cc1,5µM*,?
C[C@]12CC[C@H](O)CC1=CC[C@@H]1[C@@H]2CC[C@]2(C)C(=O)CC[C@@H]12,-14%,-22%
CCN1C(=NCc2ccc(OC)cc2)NC(c2ccccc2)C(C(=O)OC)=C1C (stereo not drawn),10%[8.59 µM],-22%[8.59 µM]
CC(=O)Nc1ccc(-c2c(C)cc3oc(=O)cc(-c4ccccc4)c3c2C)cc1,7.9µM*,-22%
CC[C@@]1(O)CC(O)c2c(cc3c(c2O)C(=O)c2c(O)ccc(O)c2C3=O)C1C(=O)OC (stereo partly drawn),6%,-20%
CCC(N)C(O)c1ccc(O)c(O)c1 (stereo not drawn),9%,-3%
CCCCCCCCCCCCC/C=C/C(O)C(COP(=O)(O)OCCN)NC(=O)CCCCCCCCCCCCCCCCC (stereo not drawn),-9%,5%
CN[C@@H](C)[C@H](O)c1ccccc1,-10%,15%
OCCN1CCN(Cc2ccc3c(c2)CN(Cc2ccc4ccccc4c2)CCO3)CC1,0%,?
Nc1nc2c(ncn2[C@@H]2O[C@H](COP(=O)(O)OP(=O)(O)O)[C@@H](O)[C@H]2O)c(=O)[nH]1,22%,15%
O=C(O)CN(CCOCCOCCN(CC(=O)O)CC(=O)O)CC(=O)O,-3%,24%
Nc1sc2c(c1C(=O)c1ccc(Cl)cc1)CCCC2,-7%,-4%
CC(C)C[C@H](NC(=O)[C@H](Cc1ccccc1)NC(=O)c1cnccn1)B(O)O,2.8µM*,3.5µM*
CC(C)C[C@@H](CC(=O)N[C@H](CC(=O)N[C@@H]1CCCC[C@H]1C(=O)N[C@H](CC(=O)N[C@@H](CCC(=O)O)CC(=O)O)Cc1c[nH]c2ccccc12)C(C)C)NC(=O)[C@@H]1CCCC[C@H]1N,-1%,1%
SMILES,LASV entry inh,Marburg entry
COC(=O)C1(C(=O)OC)C[C@@H]2CON=C2[C@@H]1c1ccccc1,-3%[8.59 µM],1%[8.59 µM]
COc1ccc2c(c1OC)CN1CCc3cc4c(cc3C1C2)OCO4 (stereo not drawn),6%[17.8 µM],2%[17.8 µM]
CSc1ncccc1C(=O)NCC1Cc2cc(-c3cnccn3)ccc2O1 (stereo not drawn),-4%,-7%
COc1ccc2c(c1)OC(C)CN(CCNC(=O)c1ccc(-n3cccn3)cc1)C2 (stereo not drawn),31%,-9%
O=C(OCCN1CCCCC1)C(O)(c1ccccc1)c1ccccc1,-17%,-14%
Cn1c(SCC2CCCO2)nnc1C1CCN(Cc2ccc(-c3cccc(Cl)c3)o2)CC1 (stereo not drawn),-25%,10%
